Shiga inhibitor – Shiga toxin inhibition. Vero cells, Shiga toxin protein synthesis inhibition reporter. inhibition, % at 38.7 µM. 9.2% of 290,000 active; in the data active means inhibition mostly above about 28%, no sharp cut-off; inactive means mostly below about 43%
HCV inh – inhibitors of hepatitis C virus infection. Huh7.5.1 HCVcc-Cre infection, luciferase reporter, 44 h. Potency, µM (series often up to 41.8 µM), most hits filed as inhibitors. 3.4% of 340,000 active; active means well fitted inhibition curve with a large enough effect; inconclusive means small, poorly fitted or top-dose-only effect, or another doubt; inactive means no such curve, though single readings can be large or run the other way
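1,000 cells/well; 4 h culture; + compound; + HCVcc-Cre (~0.5 moi); 44 h; luciferase substrate, RT 15 min; read 15 sec.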
Marburg entry inh – blocks Marburg virus binding to or entry into cells; Marburg virus pseudotyped entry inhibition, cell reporter; Potency, µM (highest dose often 37.8 µM), hits mostly inhibitors; 1.8% of 300,000 active; AID 540276; calls by dose curve; tested in HEK293 cells
Lassa entry inh – blocks Lassa virus binding to or entry into cells; Lassa virus pseudotype entry inhibition, cell reporter; Potency, µM (top dose mostly 37.9 µM), usual class: inhibitors; 1.2% of 300,000 active; calls by dose curve; tested in HEK293 cells; further: nearly all actives have a fitted effect of over 50% in size
FMDV inh – foot and mouth disease virus antiviral activity. FMDV antiviral cell-based qHTS. Potency, µM (highest dose often 57.9 µM), most hits filed as inhibitors. 1.2% of 410,000 active. AID 1159524; calls by dose curve; tested in HEK293T cells; further: read-out not given here; nearly all actives have a fitted effect of over 45% in size
CHX counter – counter-screen hit for Shiga toxin inhibitors, cycloheximide; cell reporter, cycloheximide protein synthesis inhibition counterscreen; max response, %; 12% of 300,000 active; AID 2314; in the data active means max response mostly above about 13%, no sharp cut-off; inactive means mostly below about 14%; further: read at 38.3 µM for the half of the compounds with a filed dose
Each line names hits and unclear results; the compound was inactive in the other large screens. In the library only some 13% were active in any assay of this set; here they are far more common.

Cn1c2ccccc2c2cnn(CC(=O)N3CCCCC3)c(=O)c21	CHX counter 17 (no result: Marburg entry inh, Lassa entry inh)
CC(=O)Nc1ccc(NC(=O)C(C)OC(=O)C2CCN(S(=O)(=O)c3ccccc3C(F)(F)F)CC2)cc1 (configuration not stated)	none (no result: Shiga inhibitor, CHX counter)
COc1ccccc1N1CCN(CC(=O)N2CCCC2)CC1	none
COc1cccc(/C=N/NC(=S)Nc2cccc(C(=O)O)c2)c1O	Marburg entry inh 5.8µM, Lassa entry inh 5.8µM, FMDV inh inconclusive
Cc1cc(C)n2nc(SCc3ncc(-c4ccccc4)o3)nc2n1	none
O=C(CN1CCCC1c1cccs1)Nc1cc(S(=O)(=O)N2CCCC2)ccc1Cl (configuration not stated)	HCV inh inconclusive, Lassa entry inh inconclusive (no result: Shiga inhibitor, CHX counter)
CCc1ccc(C(=O)NCc2cnn(C)c2)s1	Shiga inhibitor 37, Lassa entry inh inconclusive
CCOc1ccc(NC(c2ccccc2)P(=O)(OC)OC)cc1 (configuration not stated)	Shiga inhibitor 26 (no result: Marburg entry inh, Lassa entry inh)
COC(=O)[C@H](Cc1ccccc1)N1C/C=C\COc2c(Cl)cc(Cl)cc2S1(=O)=O	HCV inh inconclusive, Marburg entry inh inconclusive (no result: Shiga inhibitor, Lassa entry inh, CHX counter)
COc1ccc(-c2noc3c2-c2nc(-c4c(F)cccc4F)sc2CC3)cc1	HCV inh 3.5µM, FMDV inh inconclusive (no result: Marburg entry inh, Lassa entry inh)
Oc1ccc(C2=NNC(=NCc3ccc4c(c3)OCO4)SC2)c(O)c1	Marburg entry inh inconclusive, CHX counter 32
COc1ccc(-n2c(C)cc(/C=C(\C#N)C(=O)NCc3ccco3)c2C)cc1	Shiga inhibitor 51, HCV inh inconclusive, CHX counter 47
Cc1ccc(C(=O)Nc2c(-c3ccccc3)nc3ccccn23)cc1	none (no result: Shiga inhibitor, HCV inh, CHX counter)
O=C1CCCN1CCCNC(=S)Nc1cccc2ccccc12	none
CC1CCN(C(=O)C(Cc2ccccc2)NS(=O)(=O)c2ccc3c(c2)oc(=O)n3C)CC1 (configuration not stated)	none (no result: Lassa entry inh)
COc1ccc(C(=O)Nc2ccccc2C(N)=O)cc1	Shiga inhibitor 94, CHX counter 27
CN(/N=C/c1ccncc1)C1=NCCN1	Marburg entry inh inconclusive
CCC(CC)C(=O)Nc1nnc(-c2cccs2)s1	CHX counter 21
O=C(Nc1ccc(Br)cc1)Nc1ccccc1Cl	Shiga inhibitor 103.0, HCV inh inconclusive, CHX counter 68.3 (no result: Marburg entry inh, Lassa entry inh)
CCC1=NN=C(c2ccc(F)cc2)C(c2c[nH]c3ccccc23)N1O (configuration not stated)	Shiga inhibitor 74.0, Marburg entry inh inconclusive
CCOC(=O)c1c(NC(=O)/C=C\C(=O)O)sc(C)c1-c1ccccc1	FMDV inh inconclusive
NC(=O)c1c(NC(=O)c2c(F)cccc2F)sc2c1CCN(Cc1ccccc1)C2	Shiga inhibitor 19, HCV inh inconclusive, CHX counter 8.3 (no result: Marburg entry inh, Lassa entry inh)
O=C(NCCCN1CCCC1=O)c1ccc2c(c1)OCO2	Shiga inhibitor 59, CHX counter 15
CC(=O)c1ccc(NC(=O)CCc2nnc3ccc(N4CCC5(CC4)OCCO5)nn23)cc1	Shiga inhibitor 81.8, Marburg entry inh inconclusive, CHX counter 46.8
O=C(OCC(=O)c1cccc2ccccc12)c1ccc(CO)cc1	Shiga inhibitor 77, Lassa entry inh inconclusive, CHX counter 42
CCOc1ccc(/C=C2\CCc3ccccc3C2=O)cc1	Shiga inhibitor 71, Marburg entry inh inconclusive, Lassa entry inh inconclusive, FMDV inh inconclusive, CHX counter 30
FC(F)Sc1ccc(NC(=S)NC2CCCC2)cc1	Shiga inhibitor 63.9, CHX counter 37.8
COC1=C(OC)C(=O)C(C/C=C(\C)CC/C=C(\C)CC/C=C(\C)CC/C=C(\C)CC/C=C(\C)CC/C=C(\C)CC/C=C(\C)CC/C=C(\C)CC/C=C(\C)CCC=C(C)C)=C(C)C1=O	none (no result: HCV inh, Marburg entry inh, Lassa entry inh, FMDV inh)
CC1(C)CC(=O)C=C(NCCc2ccccc2)C1	none
CCn1c(=O)c2c(nc3n2CCN3c2ccccc2)n(C)c1=O	HCV inh inconclusive, Marburg entry inh inconclusive
CC(=O)c1ccccc1NC(=O)COC(=O)/C(=C/c1ccccc1)n1nnnc1C	Marburg entry inh inconclusive, Lassa entry inh inconclusive, FMDV inh 22.4µM
Cc1ccc(NC(=S)NCC2CCCO2)cc1 (configuration not stated)	Marburg entry inh inconclusive, Lassa entry inh inconclusive
O=C(NCC(=O)N1CCN(c2ccccc2O)CC1)c1ccccc1	Shiga inhibitor 77.1, Marburg entry inh inconclusive, CHX counter 43.8
O=C(NN=Cc1c(O)ccc2ccccc12)c1ccncc1	HCV inh inconclusive, Marburg entry inh 3.2µM, Lassa entry inh 3.2µM (no result: Shiga inhibitor, CHX counter)
CCCN(CCC)C(=O)c1c[nH]c2ccc(S(=O)(=O)N(C)c3ccc(OCC)cc3)cc2c1=O	none (no result: Shiga inhibitor, HCV inh, Marburg entry inh, CHX counter)
O=C(NCc1cn(-c2ccccc2)nc1-c1ccccc1)c1cccc([N+](=O)[O-])c1	CHX counter 13.5
O=C(NCc1ccccc1)c1ccc2nnsc2c1	Marburg entry inh inconclusive
Cc1ccc(NC(=S)NCCC2=CCCCC2)cc1	Shiga inhibitor 89, Marburg entry inh inconclusive, CHX counter 34
O=C(Nc1cccc(Cl)c1)c1ccc2ncsc2c1	Shiga inhibitor 90.3, HCV inh inconclusive, CHX counter 43.9 (no result: Marburg entry inh, Lassa entry inh)
CC1(CCc2ccccc2)NC(=S)N(c2ccccc2)N1 (configuration not stated)	Shiga inhibitor 42.4, Lassa entry inh inconclusive, CHX counter 39.7
C=CCN=Cc1c(C)[nH]n(-c2ccccc2)c1=O	Shiga inhibitor 93.5, CHX counter 22.1
Cc1ccc(COCCN2CCN(S(=O)(=O)c3ccccc3)CCC2=O)cc1	none (no result: Marburg entry inh, Lassa entry inh)
Cc1ccc2nc(CCc3ccc(N)cc3)[nH]c2c1	CHX counter 50 (no result: Shiga inhibitor)
COc1cc(Cl)c(C)cc1NC(=O)c1cc(CN2CCOCC2)on1	none (no result: Shiga inhibitor, HCV inh, Marburg entry inh, CHX counter)
Cc1cc(C)c(/C=N/NC(N)=O)c(C)c1/C=N/NC(N)=O	Marburg entry inh inconclusive
O=C1/C(=C\c2ccccc2)CCC/C1=C/c1ccccc1	Marburg entry inh inconclusive, Lassa entry inh inconclusive (no result: Shiga inhibitor, CHX counter)
Cc1cc(C)cc(N2Cc3ccccc3C2)c1	none (no result: Lassa entry inh)
N#Cc1ccc(CN2CCC3(CC2)CCN(C(=O)c2cnccn2)CC3)cc1	none (no result: Shiga inhibitor, HCV inh, Marburg entry inh, Lassa entry inh, CHX counter)
COc1cc(NC(=O)c2ccccc2[N+](=O)[O-])ccc1NC(=O)c1cc2ccccc2o1	HCV inh inconclusive (no result: Shiga inhibitor, Marburg entry inh, Lassa entry inh, CHX counter)
CCOc1ccc(CNC(=O)C(C)n2nc(C)c3c(C)n(-c4ccccc4)nc3c2=O)cc1 (configuration not stated)	none (no result: Marburg entry inh, Lassa entry inh)
COc1cccc(C(=O)NN2C(=O)C3C4C=CC(O4)C3C2=O)c1 (configuration not stated)	none
CC1(C)CCc2cc(-c3ccnc(=S)[nH]3)ccc2O1	Shiga inhibitor 52.9, Marburg entry inh inconclusive, Lassa entry inh inconclusive, CHX counter 41.7
CCn1c(COc2c(C)cccc2C)nnc1SCC(=O)N1CCN(c2ccccc2)CC1	HCV inh 35µM, Marburg entry inh inconclusive, Lassa entry inh inconclusive, FMDV inh inconclusive
Cc1nc2nc(SCC(=O)NCCCN3CCCC(C)C3)nn2c(C)c1Cc1ccccc1Cl (configuration not stated)	HCV inh 11µM (no result: Marburg entry inh, Lassa entry inh)
COc1ccc(CCC(=O)Nc2nc(C)c(C(=O)N(C)C)s2)cc1	none (no result: Marburg entry inh, Lassa entry inh)
Cc1ccc(S(=O)(=O)N(C)C)cc1NC(=O)COC(=O)/C=C/c1cnc2ccccc2n1	none (no result: Marburg entry inh, Lassa entry inh)
COc1ccc(OC)c(/C=N/N(C)c2ccccc2)c1	HCV inh inconclusive, CHX counter 36.2
O=C(Cc1cccs1)NCc1cccc(CNC(=O)Cc2cccs2)c1	none (no result: Marburg entry inh, Lassa entry inh)
O/C(=C\c1ccc2ccccc2n1)c1ccc(O)cc1O	Shiga inhibitor 39, Marburg entry inh 7.1µM, Lassa entry inh inconclusive, CHX counter 33
Cc1nc(SCc2ccccc2)nc2c1CCC2	Shiga inhibitor 84.6, CHX counter 58.1

Source: PubChem BioAssay
